Of roughly 7,900 targets only a part is listed; those with a hit were picked by preference. About 0.6% of all pairs of compound and target were hits.
What follows are targets tested with CN1C2=C(C3=C1C(=O)N(N=C3)CC4=CC(=CC=C4)N)SC(=C2)S(=O)C (assay: log2 fold change, soluble protein after heating vs DMSO (PISA); higher = thermal stabilisation; K562 cells, 10 uM, 30 min; active = over 0.2 and 3.5 SD of the protein, either way, in both replicates (recomputed)).
Summary of the method: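 Soluble protein was defined as the supernatant after 21,000xg for 90 min. It came from K562 cells at 2×10^6 cells/mL given 10 μM compound for 30 min, heated in aliquots for 3 min across 48°C-58°C, pooled, and extracted in PBS with 0.5% NP-40 at 4°C, and was quantified by TMTpro 16plex LC-MS/MS with equalised channel sums. Thermal stability against control samples, from duplicates, is reported as log2 fold change.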

Chain of UniProt Q6P3W2 (Q6P3W2 whole entry, looked up): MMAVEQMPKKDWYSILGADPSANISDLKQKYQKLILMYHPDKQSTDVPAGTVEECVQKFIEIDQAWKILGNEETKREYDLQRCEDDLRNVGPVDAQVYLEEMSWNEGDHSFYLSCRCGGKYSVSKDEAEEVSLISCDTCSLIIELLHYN
Chain of UniProt P25685 (P25685 whole entry, looked up): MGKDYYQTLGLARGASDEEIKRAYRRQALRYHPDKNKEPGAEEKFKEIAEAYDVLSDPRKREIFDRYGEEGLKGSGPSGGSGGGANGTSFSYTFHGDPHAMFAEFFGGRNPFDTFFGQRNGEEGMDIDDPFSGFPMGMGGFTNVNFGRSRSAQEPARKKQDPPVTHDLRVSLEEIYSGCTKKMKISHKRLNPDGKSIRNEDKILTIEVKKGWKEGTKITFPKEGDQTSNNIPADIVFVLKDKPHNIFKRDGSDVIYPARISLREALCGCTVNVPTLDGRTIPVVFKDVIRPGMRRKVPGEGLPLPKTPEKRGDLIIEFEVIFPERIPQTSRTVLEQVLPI
Chain of UniProt Q9H777 (Q9H777 whole entry, looked up): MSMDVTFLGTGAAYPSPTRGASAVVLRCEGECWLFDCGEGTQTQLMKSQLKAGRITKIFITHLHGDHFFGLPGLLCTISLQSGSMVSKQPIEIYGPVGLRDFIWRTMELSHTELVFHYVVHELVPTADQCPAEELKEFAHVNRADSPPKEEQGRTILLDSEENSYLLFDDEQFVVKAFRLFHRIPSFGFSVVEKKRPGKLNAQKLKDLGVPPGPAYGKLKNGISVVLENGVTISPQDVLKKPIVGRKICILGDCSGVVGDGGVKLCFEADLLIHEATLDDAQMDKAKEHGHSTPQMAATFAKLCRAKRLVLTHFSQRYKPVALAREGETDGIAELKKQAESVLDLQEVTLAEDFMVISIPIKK
Chain of UniProt Q16531 (Q16531 whole entry, looked up): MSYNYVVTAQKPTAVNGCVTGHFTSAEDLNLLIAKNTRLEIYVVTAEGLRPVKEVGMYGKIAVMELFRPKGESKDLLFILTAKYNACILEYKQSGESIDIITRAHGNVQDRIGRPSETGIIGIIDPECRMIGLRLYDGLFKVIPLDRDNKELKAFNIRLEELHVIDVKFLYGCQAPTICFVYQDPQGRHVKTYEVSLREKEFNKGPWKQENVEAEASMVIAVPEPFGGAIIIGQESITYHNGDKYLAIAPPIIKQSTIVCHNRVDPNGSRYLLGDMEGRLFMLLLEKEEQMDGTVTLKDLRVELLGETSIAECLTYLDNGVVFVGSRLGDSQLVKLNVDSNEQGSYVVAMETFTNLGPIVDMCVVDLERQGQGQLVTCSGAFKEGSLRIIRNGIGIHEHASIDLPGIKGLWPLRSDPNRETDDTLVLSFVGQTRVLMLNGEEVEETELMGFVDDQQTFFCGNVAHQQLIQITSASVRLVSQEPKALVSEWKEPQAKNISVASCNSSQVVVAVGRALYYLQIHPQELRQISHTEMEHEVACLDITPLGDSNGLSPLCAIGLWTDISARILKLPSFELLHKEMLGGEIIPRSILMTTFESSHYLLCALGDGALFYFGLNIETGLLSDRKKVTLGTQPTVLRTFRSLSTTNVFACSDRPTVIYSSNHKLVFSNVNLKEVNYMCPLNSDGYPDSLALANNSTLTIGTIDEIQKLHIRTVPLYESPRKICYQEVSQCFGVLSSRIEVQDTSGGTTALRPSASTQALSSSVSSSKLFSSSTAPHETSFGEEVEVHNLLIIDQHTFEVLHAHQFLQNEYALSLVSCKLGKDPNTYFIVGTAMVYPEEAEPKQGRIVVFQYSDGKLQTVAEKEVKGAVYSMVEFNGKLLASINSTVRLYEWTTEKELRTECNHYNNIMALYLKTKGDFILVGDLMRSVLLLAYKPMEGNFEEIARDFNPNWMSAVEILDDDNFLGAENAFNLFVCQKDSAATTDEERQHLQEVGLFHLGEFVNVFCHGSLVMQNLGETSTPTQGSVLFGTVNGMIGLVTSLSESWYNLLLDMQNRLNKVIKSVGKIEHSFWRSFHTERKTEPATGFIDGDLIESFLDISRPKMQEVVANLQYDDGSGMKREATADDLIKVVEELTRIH
Chain of UniProt O43432 (O43432 whole entry, looked up): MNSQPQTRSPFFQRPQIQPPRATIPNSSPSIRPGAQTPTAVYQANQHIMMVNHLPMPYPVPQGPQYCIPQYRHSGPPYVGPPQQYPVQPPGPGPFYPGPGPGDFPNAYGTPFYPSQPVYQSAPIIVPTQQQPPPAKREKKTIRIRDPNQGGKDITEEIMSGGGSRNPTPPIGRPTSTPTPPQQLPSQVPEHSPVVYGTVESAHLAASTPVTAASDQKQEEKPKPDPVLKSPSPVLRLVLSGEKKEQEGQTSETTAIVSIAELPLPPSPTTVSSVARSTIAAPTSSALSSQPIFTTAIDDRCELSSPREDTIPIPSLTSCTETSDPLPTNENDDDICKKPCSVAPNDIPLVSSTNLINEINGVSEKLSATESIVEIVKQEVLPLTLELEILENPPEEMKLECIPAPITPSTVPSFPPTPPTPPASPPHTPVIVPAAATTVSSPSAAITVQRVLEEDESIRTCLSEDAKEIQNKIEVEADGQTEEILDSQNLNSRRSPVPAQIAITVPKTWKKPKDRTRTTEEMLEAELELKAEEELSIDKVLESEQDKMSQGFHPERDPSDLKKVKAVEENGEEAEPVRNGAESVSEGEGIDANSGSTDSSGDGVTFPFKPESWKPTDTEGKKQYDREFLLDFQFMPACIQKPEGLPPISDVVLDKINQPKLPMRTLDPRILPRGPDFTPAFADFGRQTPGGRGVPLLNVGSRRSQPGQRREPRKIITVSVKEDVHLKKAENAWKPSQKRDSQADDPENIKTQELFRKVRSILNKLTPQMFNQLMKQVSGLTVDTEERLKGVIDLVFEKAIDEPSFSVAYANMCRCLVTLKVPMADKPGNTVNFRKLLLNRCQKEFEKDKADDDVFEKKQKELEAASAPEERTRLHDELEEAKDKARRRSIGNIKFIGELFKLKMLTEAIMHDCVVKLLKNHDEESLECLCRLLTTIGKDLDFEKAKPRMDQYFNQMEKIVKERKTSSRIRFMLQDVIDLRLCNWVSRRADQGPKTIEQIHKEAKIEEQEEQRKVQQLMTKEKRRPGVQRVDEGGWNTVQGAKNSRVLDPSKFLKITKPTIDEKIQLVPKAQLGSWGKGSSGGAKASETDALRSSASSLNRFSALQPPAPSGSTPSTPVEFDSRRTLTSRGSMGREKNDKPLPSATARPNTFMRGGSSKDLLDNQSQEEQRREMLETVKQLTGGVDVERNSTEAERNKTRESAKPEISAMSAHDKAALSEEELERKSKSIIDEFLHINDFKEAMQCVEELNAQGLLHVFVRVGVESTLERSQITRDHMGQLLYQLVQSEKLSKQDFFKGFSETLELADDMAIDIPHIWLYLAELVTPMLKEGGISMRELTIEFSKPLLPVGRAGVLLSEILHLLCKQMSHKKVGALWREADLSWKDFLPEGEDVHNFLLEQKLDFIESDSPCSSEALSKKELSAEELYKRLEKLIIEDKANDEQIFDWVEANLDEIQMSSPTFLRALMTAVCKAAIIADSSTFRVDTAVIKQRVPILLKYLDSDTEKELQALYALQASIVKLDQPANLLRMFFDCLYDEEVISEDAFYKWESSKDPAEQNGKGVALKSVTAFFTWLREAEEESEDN
Chain of UniProt Q96F86 (Q96F86 whole entry, looked up): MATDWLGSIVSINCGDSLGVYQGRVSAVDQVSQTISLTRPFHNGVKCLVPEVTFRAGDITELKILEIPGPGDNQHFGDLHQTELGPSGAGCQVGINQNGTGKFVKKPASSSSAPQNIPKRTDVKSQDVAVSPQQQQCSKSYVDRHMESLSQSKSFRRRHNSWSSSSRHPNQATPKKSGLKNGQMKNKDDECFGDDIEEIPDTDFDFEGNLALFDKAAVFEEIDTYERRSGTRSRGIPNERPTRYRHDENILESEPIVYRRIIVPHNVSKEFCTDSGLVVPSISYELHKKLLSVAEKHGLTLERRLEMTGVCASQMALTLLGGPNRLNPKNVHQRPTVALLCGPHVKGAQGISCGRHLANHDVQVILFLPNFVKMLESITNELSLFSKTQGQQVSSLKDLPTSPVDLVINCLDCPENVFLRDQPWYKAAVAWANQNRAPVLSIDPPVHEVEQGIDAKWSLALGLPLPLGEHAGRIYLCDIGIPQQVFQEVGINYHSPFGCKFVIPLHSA
Chain of UniProt Q5W0V3 (Q5W0V3 whole entry, looked up): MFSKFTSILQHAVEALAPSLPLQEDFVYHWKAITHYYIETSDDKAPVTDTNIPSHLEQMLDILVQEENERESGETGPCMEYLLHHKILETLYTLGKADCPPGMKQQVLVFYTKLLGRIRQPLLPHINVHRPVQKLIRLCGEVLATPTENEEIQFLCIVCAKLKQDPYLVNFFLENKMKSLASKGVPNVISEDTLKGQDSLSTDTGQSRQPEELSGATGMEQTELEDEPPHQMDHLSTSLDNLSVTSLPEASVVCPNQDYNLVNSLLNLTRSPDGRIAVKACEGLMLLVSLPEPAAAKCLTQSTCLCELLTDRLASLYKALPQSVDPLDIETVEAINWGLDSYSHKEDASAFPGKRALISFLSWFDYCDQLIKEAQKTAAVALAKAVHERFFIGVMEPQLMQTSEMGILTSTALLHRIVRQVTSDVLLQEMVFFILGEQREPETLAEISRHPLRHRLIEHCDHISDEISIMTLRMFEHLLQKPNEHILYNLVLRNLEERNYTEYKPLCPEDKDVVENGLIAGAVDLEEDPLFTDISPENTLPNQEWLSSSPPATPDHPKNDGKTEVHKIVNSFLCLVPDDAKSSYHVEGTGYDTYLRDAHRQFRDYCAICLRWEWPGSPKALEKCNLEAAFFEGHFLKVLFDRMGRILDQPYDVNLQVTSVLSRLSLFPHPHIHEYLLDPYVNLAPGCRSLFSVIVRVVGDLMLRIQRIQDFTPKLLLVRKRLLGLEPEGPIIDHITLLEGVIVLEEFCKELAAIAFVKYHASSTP

log2 fold change, inactive:
FAM207A (UniProt Q9NSI2) 0.168, FAM160B1 (UniProt Q5W0V3) -0.056, EDC3 (UniProt Q96F86) 0.094, DSN1 (UniProt Q9H410) -0.008, DNAJB1 (UniProt P25685) -0.064, CYB561A3 isoform 2 (UniProt Q8NBI2) -0.021, DNAJB12 (UniProt Q9NXW2) 0.068, DDB1 (UniProt Q16531) -0.028, FAM3A (UniProt P98173) -0.023, EXOSC10 (UniProt Q01780) 0.029, ENTPD7 (UniProt Q9NQZ7) -0.021, EEF1A1 (UniProt P68104) -0.121, CTSZ (UniProt Q9UBR2) -0.087, DOCK8 (UniProt Q8NF50) 0.258, DNAJC24 (UniProt Q6P3W2) -0.284, DHRS3 (UniProt O75911) -0.062, EIF2AK3 (UniProt Q9NZJ5) 0.14, ELAC1 (UniProt Q9H777) 0.079, EIF4G3 isoform 3 (UniProt O43432) 0.021, FAM118A (UniProt Q9NWS6) -0.007, DTWD1 (UniProt Q8N5C7) -0.046, DNAH11 (UniProt Q96DT5) 0.298, FAM193B (UniProt Q96PV7) 0.247
